# Screens: PubChem, Johns Hopkins Ion Channel Center
# Most compounds without a hit are left out; they make up all but 1.6% or so of the library.
# KCNQ2 inh – rat KCNQ2 potassium channel inhibitors, primary screen, cell-based, CHO-K1, FluxOR thallium flux, B-score; Potassium voltage-gated channel subfamily KQT member 2 (Rattus norvegicus), O88943; 20 min; hits give low values; B-score at 10 µM; 310,000 compounds, 1.1% hits; AID 2156, 2009;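 active means fluorescence ratio B-score at most minus 3 library SDs, with starting brightness B-score within 2 library SDs, cut at about -5.5 in these data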
# KCNQ2 pot – potentiators of rat KCNQ2 potassium channel; AID 2239, 2010; B-score at 10 µM; 310,000 compounds, 0.54% hits; CHO-K1 KCNQ2, FluxOR thallium flux fluorescence; hits give high values; Potassium voltage-gated channel subfamily KQT member 2 (Rattus norvegicus), O88943;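 active means fluorescence ratio B-score at least 3 SD of library B-scores, with initial fluorescence B-score within 3 of them, cut at about 5.3 in these data; same plate scores as AID 2156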;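 further: B-score of peak minus minimum over baseline fluorescence ratio after K+ and Tl+ stimulus; positive B-score means potentiation of KCNQ2 with more thallium influx and brighter signal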
# Kir21 confirm – mouse Kir2.1 channel blockers, retest, confirmation, cell-based, FluxOR thallium flux, duplicate; shares compounds with KCNQ2 pot; Kir2.1-expressing cells, FluxOR thallium flux fluorescence; hits give low values; Tl flux remaining, % of negative control (hits give low values), % at 10 µM; 2,300 compounds, 41% hits; AID 2032, 2009;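 active means Primary-screen hit whose thallium flux fell at least 3 control SD below untreated wells in both duplicates, with normal baseline fluorescence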;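 further: 0% = blank wells without stimulus and 100% = stimulated no-compound controls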
# HEK293 Tl flux – alters thallium flux in parental HEK293 cells, Kir2.1 counter-screen; shares compounds with KCNQ2 pot; FluxOR thallium flux fluorescence; 0% = unstimulated blank wells; FluxOR signal as % of negative control (100 = no effect), % at 10 µM; 2,300 compounds, 19% hits;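 active means dye signal at least 3 control SD above or below untreated wells in both duplicates, raw fluorescence within 3, either direction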;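 further: percent is based on the flux ratio of peak minus minimum fluorescence over baseline F0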
# CHO-K1 Tl ctr – nonspecific thallium flux increase in parental CHO-K1, confirmation, counter-screen for KCNQ2 potentiator project, cell-based, FluxOR thallium flux, duplicate; shares compounds with KCNQ2 pot; parental CHO-K1 cells, FluxOR thallium flux fluorescence; zero = vehicle mean+3SD, 100% = vehicle-minus-blank window; activity increase over 3SD of controls, % at 10 µM; 1,200 compounds, 43% hits; AID 2282, 2010;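 active means signal rise of at least 3 SD above the untreated control mean, in both duplicate wells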;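 further: counter screen of KCNQ2 potentiator hits so any rise reflects channel-independent effects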
# KCNQ1 sel pot – human KCNQ1 channel potentiation off-target, confirmation, selectivity assay for KCNQ2 potentiator project, cell-based, CHO, FluxOR thallium flux; CHO KCNQ1 stable, FluxOR thallium flux fluorescence; beyond 3SD, as % of vehicle-control signal; activation over 3SD threshold, % at 10 µM; shares compounds with KCNQ2 pot; 1,200 compounds, 28% hits; AID 2283, 2010;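 active means fluorescence ratio rise of at least 3 SD of vehicle wells above their mean, in both replicate wells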;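 further: 0% = vehicle mean plus 3 SD and 100% = vehicle minus unstimulated blank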
# Target sequence (P51787 whole entry, looked up): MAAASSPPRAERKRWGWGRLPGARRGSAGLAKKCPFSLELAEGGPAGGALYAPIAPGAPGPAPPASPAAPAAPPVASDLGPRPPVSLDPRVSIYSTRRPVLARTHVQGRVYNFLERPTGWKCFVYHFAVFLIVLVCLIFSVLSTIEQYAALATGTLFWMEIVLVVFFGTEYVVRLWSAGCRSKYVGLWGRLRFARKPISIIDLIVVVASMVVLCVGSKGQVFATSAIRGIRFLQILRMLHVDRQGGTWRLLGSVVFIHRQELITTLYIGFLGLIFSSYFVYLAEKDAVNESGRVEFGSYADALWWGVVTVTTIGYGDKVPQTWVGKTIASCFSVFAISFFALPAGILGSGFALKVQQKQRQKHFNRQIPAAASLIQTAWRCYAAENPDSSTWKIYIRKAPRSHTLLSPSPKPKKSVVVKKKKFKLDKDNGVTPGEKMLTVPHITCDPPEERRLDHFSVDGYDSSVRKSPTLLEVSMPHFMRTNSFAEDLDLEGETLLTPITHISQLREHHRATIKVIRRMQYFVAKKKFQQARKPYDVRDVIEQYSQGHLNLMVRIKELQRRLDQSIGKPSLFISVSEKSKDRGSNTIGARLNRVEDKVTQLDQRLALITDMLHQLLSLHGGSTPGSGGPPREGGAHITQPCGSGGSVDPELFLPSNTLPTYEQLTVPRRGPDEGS
# KCNQ2 pot confirm – rat KCNQ2 channel potentiators, confirmation, cell-based, CHO, FluxOR thallium flux, duplicate; 1,200 compounds, 68% hits; CHO-KCNQ2 cells, FluxOR thallium flux fluorescence; shares compounds with KCNQ2 pot; AID 2287, 2010; potentiation, less the hit threshold, % at 10 µM;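 active means fluorescence ratio rising 3 SD or more over the vehicle control mean in both replicates, plus primary screen hit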;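 further: peak minus minimum thallium fluorescence divided by baseline after K/Tl stimulus; 0% = vehicle mean plus 3 SD and 100% = vehicle minus unstimulated blank difference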
# Kir2-1 sel – mouse Kir2.1 channel activation off-target, confirmation, selectivity assay for KCNQ2 potentiator project, cell-based, HEK293, FluxOR thallium flux | shares compounds with KCNQ2 pot | HEK293 Kir2.1, FluxOR thallium flux fluorescence | activity over 3SD threshold, % at 10 µM | 1,200 compounds, 2% hits;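 active means fluorescence ratio rise of at least 3 SD above the vehicle-control mean, seen in both replicates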;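 further: 0% = vehicle mean plus 3 SD and 100% = vehicle minus no-stimulus blank window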
# KCNQ2 W236L pot – potentiators of retigabine-insensitive KCNQ2 W236L, mechanism study for KCNQ2 potentiator project, cell-based, rat KCNQ2 W236L, CHO, automated patch clamp; shares compounds with KCNQ2 pot; automated patch clamp current; current increase over 3SD of negative controls (%), hits give high values, % at 25 µM; 940 compounds, 10% hits;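 active means current increase at least 3 SD of the untreated controls above them in both duplicate recordings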
# The depositor's hits bear a star; i = inactive; · = no result given.
SMILES,KCNQ2 inh,KCNQ2 pot,Kir21 confirm,HEK293 Tl flux,others
COc1cc(OC)cc(C(=O)Nc2cccnc2)c1,i,1.1,·,·,
O=C(CN1C(=O)CC(c2ccccc2)=Nc2ccccc21)NCc1ccco1,i,·,·,·,
O=c1c2ccccc2nc(SCc2ccccc2Cl)n1Cc1ccccc1,i,·,·,·,
O=C(NC(=S)Nc1nc2ccc(F)cc2s1)c1ccco1,i,13*,i,i,CHO-K1 Tl ctr=-16;KCNQ1 sel pot=-33;KCNQ2 pot confirm=26*;Kir2-1 sel=-33;KCNQ2 W236L pot=i
Cc1ccc(C(C)C)c(OCC(=O)N/N=C/c2ccc(S(=O)(=O)O)o2)c1,i,0.14,·,·,
Cc1cccc(/C=N/n2c(COc3ccccc3)n[nH]c2=S)c1,i,6*,i,158%*,CHO-K1 Tl ctr=-8;KCNQ1 sel pot=-14;KCNQ2 pot confirm=0.0*;Kir2-1 sel=-38;KCNQ2 W236L pot=i
COc1cc2[nH]c(=O)n(Cc3ccc(C(=O)NCCCN4CCC(C)CC4)cc3)c(=O)c2cc1OC,i,2,·,·,
c1ccc(-c2nc3c(ccc4ccccc43)[nH]2)nc1,i,8.4*,i,i,CHO-K1 Tl ctr=31*;KCNQ1 sel pot=6.1*;KCNQ2 pot confirm=47*;Kir2-1 sel=-27;KCNQ2 W236L pot=i
CCCCn1c(-c2csc(C(C)C)c2)n[nH]c1=S,i,8.1*,·,·,CHO-K1 Tl ctr=-2;KCNQ1 sel pot=22*;KCNQ2 pot confirm=3.4*;Kir2-1 sel=-55;KCNQ2 W236L pot=40%*
Cc1ccnc(NC(=O)C23CC4CC(CC(C4)C2)C3)c1,i,9.7*,i,i,CHO-K1 Tl ctr=-8;KCNQ1 sel pot=-13;KCNQ2 pot confirm=33*;Kir2-1 sel=-18;KCNQ2 W236L pot=i
CCOc1cc(CNC2CCCC2)ccc1OCc1ccccc1Cl,i,·,·,·,
NC(=O)c1ccc(CSc2nc3ccccc3s2)cc1,i,0.88,·,·,
C/C(=C\c1ccccc1)C(=O)NC1CCSC1=O (configuration not stated),i,·,·,·,
C=CCSc1nc(N)c(C#N)c(-c2ccc(C)cc2)c1C#N,i,·,·,·,
CCn1ncc(/C=N/NC(=O)c2ccc3c(c2)OCO3)c1C,i,·,·,·,
O=C(c1ccc(S(=O)(=O)Nc2cccc(C(F)(F)F)c2)cc1)N1CCC1,i,0.45,·,·,
Cn1c(=O)c2c(SCC(=O)Nc3nccs3)nc(C3CC3)nc2n(C)c1=O,i,0.34,·,·,
COc1ccc(Nc2nc(N3CCCC3)c3ccccc3n2)cc1,i,0.61,21%*,i,
COc1ccccc1N1CCN(C(=O)CSc2nc(-c3ccccc3)cc(=O)[nH]2)CC1,i,·,·,·,
Oc1c(CN2CCN(c3ccccn3)CC2)cc(Cl)c2cccnc12,i,11*,i,146%*,CHO-K1 Tl ctr=4.1*;KCNQ1 sel pot=-5;KCNQ2 pot confirm=24*;Kir2-1 sel=-25;KCNQ2 W236L pot=i
Cc1cc(C(=O)NNc2ccc(C)c(C)c2)no1,i,2.3,·,·,
N#Cc1c(-c2ccccc2F)cc(-c2cccnc2)nc1N,i,·,·,·,
COCCNC(=O)c1cccc(NC(=O)C2=C(C)OCCS2)c1,i,0.52,·,·,
Cc1ccc(S(=O)(=O)N2CC(C(=O)O)Oc3ccccc32)cc1 (configuration not stated),i,2.2,·,·,
CC(C)(C)OC(=O)NCCc1nnc(SCc2ccccc2)o1,i,·,45%*,77%*,
SMILES,KCNQ2 inh,KCNQ2 pot,Kir21 confirm,HEK293 Tl flux,others
Cc1cc(NC(=O)CSc2nc3c(C)c(C)ccc3cc2C)no1,i,5.9*,i,i,CHO-K1 Tl ctr=-26;KCNQ1 sel pot=-8;KCNQ2 pot confirm=-11;Kir2-1 sel=-35
O=C(Oc1cccc(C(=S)N2CCOCC2)c1)c1ccc([N+](=O)[O-])cc1,i,0.68,·,·,
Cc1ccc2c(c1)c1c(n2CC(O)CNC2CCCCC2)CCCC1 (configuration not stated),i,·,51%*,i,
CC(=O)NCC(=O)OCC(=O)N1c2ccccc2Sc2ccccc21,i,0.98,·,·,
COc1ccc(NC(=O)NCCCN2CCC(Cc3ccccc3)CC2)cc1,i,·,·,·,
COc1ccc(-c2nc(-c3ccccn3)ncc2S(C)(=O)=O)cc1,i,1.5,·,·,
CC(O)CNCCCOc1cccc(C(F)(F)F)c1 (configuration not stated),i,2.2,·,·,
Cc1cccc(N2CC(C(=O)Nc3ccc(S(=O)(=O)N4CCCCC4)cc3)CC2=O)c1C (configuration not stated),i,·,·,·,
Cc1cc(NC(=O)CSc2nnc(COc3cccc(C)c3C)n2Cc2ccco2)no1,i,0.07,·,·,
CN(C)c1ccc(NC(=O)Cc2ccccc2)c2ccccc12,i,5.3*,i,i,CHO-K1 Tl ctr=-4;KCNQ1 sel pot=-31;KCNQ2 pot confirm=10*;Kir2-1 sel=-23;KCNQ2 W236L pot=i
O=C(CSc1nc(O)cc(=O)n1-c1ccccc1)Nc1ccc2c3c(cccc13)CC2,i,3.3,·,·,
Cc1nn(-c2ccccc2)c(Cl)c1/C=C1\SC(=S)NC1=O,i,13*,i,412%*,CHO-K1 Tl ctr=-1;KCNQ1 sel pot=-14;KCNQ2 pot confirm=215*;Kir2-1 sel=-13;KCNQ2 W236L pot=i
Cc1nn(C(C)C(=O)NCCCN2CCCCCC2)c(=O)c2c1sc1ccccc12 (configuration not stated),i,·,·,·,
COc1ccccc1N1CCN(/N=C/c2cccc(OC)c2O)CC1,i,·,·,·,
CCc1nc(SCC(=O)N2CCCCC2)c2c(=O)n(C)c(=O)n(C)c2n1,i,9.1*,i,i,CHO-K1 Tl ctr=-21;KCNQ1 sel pot=-20;KCNQ2 pot confirm=42*;Kir2-1 sel=-13;KCNQ2 W236L pot=i
CCC(C)c1ccccc1NC(=S)NC(=O)c1ccco1 (configuration not stated),i,12*,i,383%*,CHO-K1 Tl ctr=-7;KCNQ1 sel pot=68*;KCNQ2 pot confirm=48*;Kir2-1 sel=-16;KCNQ2 W236L pot=i
Cc1ccc(NC(=O)C(C)OC(=O)Cc2c[nH]c3ccccc23)cc1 (configuration not stated),i,0.34,52%*,i,
CN1CCN(CC(=O)N2c3ccccc3C(C)(c3ccccc3)CC2(C)C)CC1 (configuration not stated),i,·,58%*,i,
COc1ccc(-c2cc(C(F)(F)F)n3nc(C)cc3n2)cc1,i,·,·,·,
